Screening data: PubChem, National Center for Advancing Translational Sciences (NCATS)
ATXN viability = viability counter-screen for ATXN expression inhibitors; S2 cells (HEK-293 line with an ATXN2-luciferase reporter) viability, CellTiter-Fluor protease fluorescence, 24 h; Potency, µM (titrated, usually from 56.7 µM), hits mostly cytotoxic; hit rate 0.49% among 400,000; AID 651635; also: nearly all actives have a fitted effect of over 40% in size
TDP1 cell CPT = growth inhibition of DT40 Tdp1-/-;hTDP1 cells with camptothecin (screen for TDP1 inhibitors); chicken DT40 Tdp1-/-;hTDP1 cells + 20 nM CPT, ATP luminescence, 48 h; Potency, µM (doses to about 46.2 µM), inactives show at the top dose activity change, negative = growth inhibition, usual class: inhibitors; hit rate 12% among 420,000; AID 686979; also: % is scaled to controls: 0 for no effect and ±100 for the full control effect; nearly all actives have a fitted effect of over 55% in size
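Chicken DT40 Tdp1-/- cells complemented with human TDP1, 400 cells/well, exposed to compounds plus 20 nM camptothecin for at least 48 h at 37 C; viability read as ATP content by CellTiter-Glo luminescence.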
DT40 TDP1 no CPT = qHTS for Inhibitors of human tyrosyl-DNA phosphodiesterase 1 (TDP1): qHTS in cells in absence of CPT; DT40 Tdp1-/- hTDP1 cells, no CPT, ATP luminescence, 48 h; Potency, µM (highest dose often 46.2 µM), for the others: at the top dose activity change, negative = growth inhibition, hits mostly inhibitors; hit rate 15% among 420,000; AID 686978, 2013; also: % is scaled to controls: 0 for no effect and ±100 for the full control effect; nearly all actives have a fitted effect of over 55% in size
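DT40 Tdp1-/-;hTDP1 cells, no CPT (DMSO vehicle only), 400 cells/well; compounds pin-transferred; ≥48 hr, 37 °C; CellTiter-Glo 30 min RT dark, luminescence read.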
TGFb SMAD3 inh = inhibitors of TGF-b signaling. HepG2 CAGA-GFP TGF-b/SMAD3 reporter, GFP fluorescence, 18 h; TGF-beta stimulated, 500 pg/mL final. Potency, µM (titrated, usually from 46.1 µM), for inactives: top-dose activity, negative = inhibition, most hits filed as inhibitors. hit rate 1.2% among 410,000; also: % is scaled to controls: 0 for no effect and ±100 for the full control effect; nearly all actives have a fitted effect of over 65% in size
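HEPG2 CAGA-GFP, 1000 cells/well; 2 h settle, 37 C; cpd via pin tool; TGF-b 500 pg/mL final; 18 h, 37 C; GFP imaging ex488/em500-530; %Activity normalised to -TGF-b and +DMSO controls; CRC fit, curve class.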
ATXN2 expr inh = reduces ATXN2 reporter expression in HEK-293 cells; HEK-293 ATXN2-luciferase reporter, luminescence, 24 h; Potency, µM (series often up to 57 µM), inactives show at the top dose activity change, negative = inhibition, most hits filed as inhibitors; hit rate 0.72% among 360,000; AID 1745845; also: % is scaled to controls: 0 for no effect and ±100 for the full control effect; nearly all actives have a fitted effect of over 55% in size
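qHTS (up to 57 uM final) was run with 24 h compound exposure of reporter cells at 37 °C. Each well was multiplexed: SteadyGlo luminescence measured ATXN2-luciferase expression after a fluorogenic Gly-Phe-AFC viability readout (25 uM final).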
HepG2 tox-1 = HepG2 cytotoxicity, counter-screen for TGF-b inhibitors; HepG2 CAGA-GFP viability, ATP luminescence, 18 h; Potency, µM (top dose mostly 46.1 µM), without a hit: at the highest dose activity change, negative = cytotoxicity, hits mostly cytotoxic; hit rate 0.76% among 410,000
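CellTiter-Glo luminescence gave cytotoxicity after 18 hours at 37 degrees C. The cells were HepG2 CAGA-GFP in 1% FBS DMEM, stimulated with 500 pg/mL TGF-beta after compound addition. %Activity was normalised to no-cell wells (complete cell-killing) and DMSO (no toxicity), and curves were fitted and classified.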
TGFb confirm = confirmation of TGF-b signaling inhibitors in HepG2 reporter cells; AID 720534; hit rate 63% among 1,600; shares compounds with TGFb SMAD3 inh; Potency, µM (top dose mostly 46.1 µM), without a hit: top-dose activity, negative = inhibition, actives largely listed as inhibitors; HepG2 CAGA-GFP TGF-b reporter, GFP fluorescence, 18 h; cells stimulated with TGF-beta, 500 pg/mL; also: % is scaled to controls: 0 for no effect and ±100 for the full control effect; nearly all actives have a fitted effect of over 65% in size
HepG2 tox-2 = HepG2 cytotoxicity, TGF-b inhibitor counterscreen; shares compounds with TGFb SMAD3 inh; HepG2 CAGA-GFP viability, ATP luminescence, 18 h; cells stimulated with TGF-beta, 500 pg/mL; Potency, µM (top dose mostly 46.1 µM), inactives show at the top dose activity, negative = cytotoxicity, actives largely listed as inhibitors; hit rate 27% among 1,600; also: % is scaled to controls: 0 for no effect and ±100 for the full control effect; nearly all actives have a fitted effect of over 70% in size
CCL64 TGFb inh = orthogonal confirmation of TGF-b inhibitors in CCL64 cells; shares compounds with TGFb SMAD3 inh; Potency, µM (titrated, usually from 46.1 µM), inactives show top-dose activity, negative = inhibition, hits mostly inhibitors; CCL64 CAGA-GFP reporter, TGF-b stimulated, GFP fluorescence, 18 h; hit rate 41% among 1,600; also: nearly all actives have a fitted effect of over 65% in size
COP TGFb inh = validation of TGF-b inhibitors in HepG2 COP promoter reporter; shares compounds with TGFb SMAD3 inh; HepG2 COP-GFP TGF-b reporter, GFP fluorescence, 18 h; cells stimulated by added recombinant TGF-beta; Potency, µM (titrated, usually from 46.1 µM), for inactives: at the top dose activity, negative = inhibition, most hits filed as inhibitors; hit rate 3% among 1,600; also: nearly all actives have a fitted effect of over 70% in size
Numbers without * were called inactive; i = inactive; ? = inconclusive; / = no result given; ! = a repeat was not active; [ ] = dose if it differs, or a comment. Sampled rows, rich in hits. Any-hit rate of the full collection: about 17%. Calls follow the shape of the dose curve; as a rule, active = well fitted curve in the direction sought with a large enough effect; inconclusive = small, poorly fitted or top-dose-only effect, or another doubt; inactive = no such curve, though single readings can be large; an effect the other way counts as inactive or inconclusive. Potency is read from the fitted curve at half-maximal effect.

SMILES	ATXN viability	TDP1 cell CPT	DT40 TDP1 no CPT	TGFb SMAD3 inh	ATXN2 expr inh	HepG2 tox-1	TGFb confirm	HepG2 tox-2	CCL64 TGFb inh	COP TGFb inh
COc1cc(CN2CCc3ccccc3C2)ccc1O	18µM*	0.92µM*	0.46µM*	4.5µM*	/	-133%	7.3µM*	15µM*	2.9µM*	-27%
COc1ccc(CNC(=O)Nc2cn(CC(C)C)c(=O)c3ccccc23)c(OC)c1	i	-27%	?	-7%	14%	-1%	/	/	/	/
COc1ccc(CN2CCN(c3ncnc4scc(-c5ccc(F)cc5)c34)CC2)cc1	i	16µM*	21µM*	11µM*	?	-26%	21µM*	?	?	41%
COc1ccc(C2C=C(c3ccc(F)cc3)Nc3nc(-c4ccc(Cl)cc4)nn32)cc1 (centres undefined)	/	?	?	?	?	-32%	/	/	/	/
CCOC(=O)c1ccc(NC(=O)CN2C(=O)C(C)SC(C)C2=O)cc1 (centres undefined)	i	0%	-7%	-9%	/	1%	/	/	/	/
Cc1ccc2nc(-c3ccccn3)c(Nc3ccccc3C)n2c1	?	16µM*	10µM*	3.2µM*	4.5µM*!	-23%	8.2µM*	?	?	33%
O=C(NCc1ccccc1F)c1ccc(CSc2nc3cccnc3n2Cc2ccccc2)cc1	i	-2%	-8%	-19%	11%	-2%	/	/	/	/
COc1ccc(S(=O)(=O)N2CCOCC2)cc1NC(=O)CSc1nnc(N)s1	i	2%	-16%	?	5%	5%	-12%	3%	3%	5%
Cc1ccc(Cn2c(CCNC(=O)C(C)C)nc3ccccc32)cc1	i	?	?	-10%	-13%	-18%	/	/	/	/
OCCCn1c(CCCNc2nc(-c3cccc(Br)c3)cs2)nc2cc(Cl)c(N3CCCCC3)cc21	?	?	16µM*	10µM*	0%	-8%	13µM*	-23%	?	37%
CCOC(=O)C1CCN(C(=O)c2c(C)oc3c2C(=O)c2ccccc2C3=O)CC1	?	5.2µM*	7.3µM*	4.5µM*	?	2.8µM*	2.1µM*	5.2µM*	7.3µM*	5.8µM*
CCOC(=O)c1cccc(NC(=O)Cn2nc(C)n3cccc3c2=O)c1	i	-3%	-15%	15%	/	-5%	/	/	/	/
